Source: PubChem BioAssay (Tox21)
Results filed as inconclusive are left out. Calls of active or inactive are those of the source. Unless noted, the call rests on the fitted dose curve; in most records, active means well fitted curve in the direction sought with a large enough effect in the repeat runs; inconclusive means weak or mixed curves; inactive means no such curve, though single readings can be large; an effect the other way counts as inactive or inconclusive.

Tests used:
[1] = qHTS assay to identify small molecule agonists of the estrogen receptor alpha (ER-alpha) signaling pathway in the presence of an antagonist - cell viability counter screen (AID 1259386);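 further: series mostly up to about 92 µM; cells exposed to compounds for 22 h at 37 °C before the viability read; nearly all actives have a fitted effect of over 30% in size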
In short: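 Cells are starved of estrogens for 5 days in charcoal-stripped serum, seeded for 24hr and co-treated with ICI-182,780 (10.0nM final) and test compounds. After 22hr at 37C, viability is read as CellTiter-Fluor fluorescence.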

[2] = molecular target: Progesterone receptor (Homo sapiens) (UniProt P06401); experiment: qHTS assay to identify small molecule agonists of the progesterone receptor (PR) signaling pathway (AID 1346784; calls by dose curve; further: nearly all actives have a fitted effect of over 30% in size)
Sequence of Progesterone receptor (Homo sapiens) (P06401 whole entry, looked up): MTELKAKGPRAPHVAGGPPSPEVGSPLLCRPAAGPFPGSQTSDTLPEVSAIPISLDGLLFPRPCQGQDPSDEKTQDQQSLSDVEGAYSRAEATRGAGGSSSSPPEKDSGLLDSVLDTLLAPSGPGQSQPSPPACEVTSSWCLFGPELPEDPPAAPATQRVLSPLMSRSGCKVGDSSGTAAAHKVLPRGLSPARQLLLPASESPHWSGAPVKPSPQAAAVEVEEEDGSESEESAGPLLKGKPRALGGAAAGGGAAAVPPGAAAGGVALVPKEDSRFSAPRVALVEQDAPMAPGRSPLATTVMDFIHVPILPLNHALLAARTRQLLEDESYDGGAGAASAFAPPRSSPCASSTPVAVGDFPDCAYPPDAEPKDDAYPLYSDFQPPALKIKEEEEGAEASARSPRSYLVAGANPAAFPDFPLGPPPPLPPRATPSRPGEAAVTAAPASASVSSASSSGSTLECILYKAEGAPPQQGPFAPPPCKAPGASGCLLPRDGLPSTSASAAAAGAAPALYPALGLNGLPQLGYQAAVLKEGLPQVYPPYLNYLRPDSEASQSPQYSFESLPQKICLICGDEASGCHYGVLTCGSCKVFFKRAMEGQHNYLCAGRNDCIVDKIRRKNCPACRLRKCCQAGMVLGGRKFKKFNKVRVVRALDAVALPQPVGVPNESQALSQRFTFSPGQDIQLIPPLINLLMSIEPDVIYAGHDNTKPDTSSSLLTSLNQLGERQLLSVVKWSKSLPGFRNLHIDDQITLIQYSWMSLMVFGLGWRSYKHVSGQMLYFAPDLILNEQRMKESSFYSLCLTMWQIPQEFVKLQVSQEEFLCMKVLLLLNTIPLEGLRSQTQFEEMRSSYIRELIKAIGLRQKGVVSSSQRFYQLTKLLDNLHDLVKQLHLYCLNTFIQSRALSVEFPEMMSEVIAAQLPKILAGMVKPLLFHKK
In short: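 Reporter assay, GripTite PR-UAS-bla HEK 293T cells: 16 hr exposure to DMSO-dissolved compounds at 37C, 5% CO2, in steroid-depleted (2% charcoal-stripped FBS) medium; beta-lactamase measured by FRET fluorescence.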

[3] = qHTS assay to identify small molecule antagonists of the progesterone receptor (PR) signaling pathway - cell viability counter screen (AID 1346798); further: series mostly up to about 92 µM; nearly all actives have a fitted effect of over 50% in size
In short: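 In the same plates used for the beta-lactamase readout, cell viability of compound- and R5020-treated PR-UAS-bla HEK293T cells (16 hr, 37C) was assessed by CellTiter-Glo luminescence.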

[4] = qHTS assay to identify small molecule agonists of the progesterone receptor (PR) signaling pathway - cell viability counter screen (AID 1346799; calls by dose curve; further: nearly all actives have a fitted effect of over 45% in size)
In short: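 Multiplexed viability read: CellTiter-Glo luminescence, 30 min RT, following LiveBLAzer FRET measurement on PR-UAS-bla HEK293T cells exposed to compounds 16 hr.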

[5] = qHTS assay to identify small molecule antagonists of the TGF-beta/Smad signaling pathway - cell viability counter screen (AID 1346824); further: nearly all actives have a fitted effect of over 50% in size
In short: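 SBE-bla HEK 293T cells, incubated overnight, then compound plus 0.25 ng/mL TGF-beta1 (stock added) for 5 hr at 37 C. Viability was read in the same wells by CellTiter-Glo luminescence after 30 min at room temperature.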

[6] = qHTS assay to identify small molecule agonists of the TGF-beta/Smad signaling pathway - cell viability counter screen (AID 1346829); further: top concentration of the series differs between compounds; nearly all actives have a fitted effect of over 45% in size
In short: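 Luminescence from CellTiter-Glo, read after a 30 min room-temperature incubation, gives cell viability of SBE-bla HEK 293T cells treated 5 hr with compounds at 37 C.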

[7] = qHTS assay to identify small molecule agonists of the TGF-beta/Smad signaling pathway (AID 1346859; active means well fitted activation curve with a large enough effect in the signal ratio in the repeat runs, not every such curve was filed as active; the % refers to the signal ratio; further: series mostly up to about 77 µM)
In short: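 Screening used HEK 293T SBE-bla cells at 4,000/well. Test agents: 5 hr, 37 C. Detection: FRET substrate, 2 hr RT, then excitation 405 nm with emissions at 460 and 530 nm.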

[8] = molecular target: Thyrotropin-releasing hormone receptor (Homo sapiens) (UniProt P34981); experiment: qHTS assay to identify small molecule antagonists of the thyrotropin-releasing hormone receptor (TRHR) signaling pathway (AID 1346877; active means well fitted inhibition curve with a large enough effect in the repeat runs, not every such curve was filed as active; further: series mostly up to about 51 µM)
Sequence of Thyrotropin-releasing hormone receptor (Homo sapiens) (P34981 whole entry, looked up): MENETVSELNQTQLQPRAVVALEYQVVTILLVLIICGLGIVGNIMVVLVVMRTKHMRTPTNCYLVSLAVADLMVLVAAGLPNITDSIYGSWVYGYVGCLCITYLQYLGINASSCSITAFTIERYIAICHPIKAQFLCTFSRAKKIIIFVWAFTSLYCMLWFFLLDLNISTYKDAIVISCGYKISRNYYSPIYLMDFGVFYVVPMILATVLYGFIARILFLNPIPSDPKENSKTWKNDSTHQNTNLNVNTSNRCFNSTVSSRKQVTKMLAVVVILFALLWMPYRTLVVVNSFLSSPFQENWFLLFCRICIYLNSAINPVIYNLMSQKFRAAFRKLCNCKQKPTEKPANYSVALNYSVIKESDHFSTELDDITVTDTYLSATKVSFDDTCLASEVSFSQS
In short: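 Cells (TRHR-HEK293) are plated and kept 18 h at 37 °C/5% CO2. A calcium-sensitive dye is added for 2 h, compound follows for 5 min at room temperature, and TRH is then given at 1 nM final.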

[9] = molecular target: Thyrotropin-releasing hormone receptor (Homo sapiens) (UniProt P34981); experiment: qHTS assay to identify small molecule agonists of the thyrotropin-releasing hormone receptor (TRHR) signaling pathway (AID 1346891; calls by dose curve; further: series mostly up to about 58 µM)
In short: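 Readout was intracellular calcium fluorescence in TRHR-Hek293 cells. Cells were incubated 18 h, dye-loaded 2 h at 37 °C, and treated with compound in agonist mode.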

[10] = molecular target: Progesterone receptor (Homo sapiens) (UniProt P06401); experiment: qHTS assay to identify small molecule antagonists of the progesterone receptor (PR) signaling pathway (AID 1346795; active means well fitted inhibition curve with a large enough effect in the signal ratio in the repeat runs, not every such curve was filed as active; the % refers to the signal ratio)
In short: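 Stimulus R5020 at 1 nM final; cells HEK293T PR-UAS-bla; medium with 2% charcoal-stripped FBS; compound exposure 16 hr at 37C, 5% CO2; detection by FRET beta-lactamase substrate, 2 hr, room temperature.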

Measured: Potency

c1ccc2sc(SNC3CCCCC3)nc2c1
not listed: [10]
inactive: all other assays above

O=S(=O)(Cl)Cl
not listed: [10]
inactive: all other assays above

CCCSP(=S)(OCC)Oc1ccc(SC)cc1 (centres undefined)
not listed: [8] | [9] | [10]
inactive: all other assays above

SCc1ccccc1
not listed: [10]
inactive: all other assays above

COCc1cnc(C2=NC(C)(C(C)C)C(=O)N2)c(C(=O)O)c1 (centres undefined)
not listed: [4]
inactive: all other assays above

CCCCCCCCCCCCN(C)C
not listed: [10]
inactive: all other assays above

O=C([O-])c1ccccn1.O=C([O-])c1ccccn1.O=C([O-])c1ccccn1.[Cr+3]
inactive: [1] | [2] | [3] | [4] | [6] | [7]

Clc1ccc2ccccc2c1
not listed: [4]
inactive: all other assays above

CCCCCBr
not listed: [5]
inactive: all other assays above

Nc1cccc2ccccc12
not listed: [5] | [10]
inactive: all other assays above

CC(C)c1ccc(NC(=O)N(C)C)cc1
not listed: [1]
inactive: all other assays above

CCC(=O)O[C@@H]1C=C2CCC3C(CCC4(C)C3CC[C@@H]4OC(=O)CC)C2CC1 (some centres undefined)
not listed: [2] | [4]
inactive: all other assays above

O=[N+]([O-])/C=C/c1ccccc1
not listed: [2] | [10]
inactive: all other assays above
